Several values for one entry are separate records, joined by “and”; a condition that tells them apart may be missing. Equal entries are not always repeated. In all, about 5,500 compounds went through this assay and about 2,000 (36%) were called active. Another 18% or so got no clear call; they are omitted. No stated cut-off is given here; in the data, active means normalized growth mostly below about 0.91 (no sharp cut-off); inconclusive means no clear call, values can overlap the other calls; inactive means mostly above about 0.92. This is one part of the list.
Test: chemical genetic growth profiling, strain panel (AID 1159580);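 further: tested at 20 µM; growth read once vehicle control cultures reached saturation at 30 °C; 1 = growth at the plate median or of vehicle wells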
Details: S. cerevisiae deletion strains, growth OD

Measured: normalized growth

CC1O[C@@H](Oc2c(-c3ccc(O)c(O)c3)oc3cc(O)cc(O)c3c2=O)[C@H](O)[C@H](O)[C@H]1O (some centres not stated)
inactive: locus YAL013W, strain DEP1, stronger effect = lower value 1 | locus YAL021C, strain ccr4, stronger effect = lower value 1 | locus YAL026C, strain drs2, stronger effect = lower value 0.996 | locus YAL030W, strain snc1, stronger effect = lower value 0.999 | locus YBL061C, strain skt5, stronger effect = lower value 0.993 | locus YBR009C, strain hhf1, stronger effect = lower value 0.99 | locus YBR021W, strain FUR4, stronger effect = lower value 1.01 | locus YBR023C, strain chs3, stronger effect = lower value 0.995 | locus YBR171W, strain sec66, stronger effect = lower value 0.971 | locus YBR229C, strain ROT2, stronger effect = lower value 1 | locus YBR231C, strain swc5, stronger effect = lower value 0.985 | locus YBR279W, strain paf1, stronger effect = lower value 0.995 | locus YCL011C, strain gbp2, stronger effect = lower value 0.997 | locus YCL016C, strain dcc1, stronger effect = lower value 0.993 | locus YCL029C, strain bik1, stronger effect = lower value 0.978 | locus YCL061C, strain MRC1, stronger effect = lower value 0.985 | locus YCL069W, strain vba3, stronger effect = lower value 0.991 | locus YCR088W, strain abp1, stronger effect = lower value 0.985 | locus YDL005C, strain med2, stronger effect = lower value 0.979 | locus YDL035C, strain GPR1, stronger effect = lower value 1 | locus YDL040C, strain nat1, stronger effect = lower value 0.984 | locus YDL074C, strain BRE1, stronger effect = lower value 0.965 | locus YDL101C, strain DUN1, stronger effect = lower value 0.991 | locus YDL134C, strain PPH21, stronger effect = lower value 1 | locus YDL185W, strain tfp1, stronger effect = lower value 0.956 | locus YDL192W, strain arf1, stronger effect = lower value 0.985 | locus YDR001C, strain nth1, stronger effect = lower value 0.999 | locus YDR069C, strain doa4, stronger effect = lower value 0.985 | locus YDR101C, strain arx1, stronger effect = lower value 0.999 | locus YDR137W, strain rgp1, stronger effect = lower value 1.01 | locus YDR150W, strain NUM1, stronger effect = lower value 0.998 | locus YDR159W, strain sac3, stronger effect = lower value 0.97 | locus YDR162C, strain NBP2, stronger effect = lower value 1 | locus YDR195W, strain ref2 0.967 | locus YDR297W, strain sur2, stronger effect = lower value 0.987 | locus YDR318W, strain mcm21, stronger effect = lower value 0.986 | locus YDR334W, strain swr1, stronger effect = lower value 0.995 | locus YDR335W, strain msn5, stronger effect = lower value 1 | locus YDR388W, stronger effect = lower value 0.994 | locus YDR392W, strain spt3, stronger effect = lower value 0.98 | locus YDR502C, strain sam2, stronger effect = lower value 1.01 | locus YEL003W, strain gim4, stronger effect = lower value 0.994 | locus YEL037C, strain rad23, stronger effect = lower value 0.997 | locus YEL061C, strain CIN8 (second series), stronger effect = lower value 0.995 | locus YEL061C, strain CIN8, stronger effect = lower value 0.996 | locus YER015W, strain faa2, stronger effect = lower value 0.973 | locus YER016W, strain bim1, stronger effect = lower value 0.994 | locus YER110C, stronger effect = lower value 0.993 | locus YER111C, strain swi4, stronger effect = lower value 0.997 | locus YER155C, strain BEM2 (second series), stronger effect = lower value 0.982 | locus YER155C, strain BEM2, stronger effect = lower value 0.995 | locus YER167W, strain BCK2, stronger effect = lower value 0.999 | locus YFR010W, strain ubp6, stronger effect = lower value 0.988 | locus YGL078C, strain dbp3, stronger effect = lower value 0.992 | locus YGL086W, strain mad1, stronger effect = lower value 1.03 | locus YGL167C, strain pmr1, stronger effect = lower value 0.99 | locus YGL173C, strain kem1, stronger effect = lower value 0.979 | locus YGL227W, strain vid30, stronger effect = lower value 0.979 | locus YGL240W, strain doc1, stronger effect = lower value 0.976 | locus YGL248W, strain PDE1, stronger effect = lower value 1 | locus YGL253W, strain hxk2, stronger effect = lower value 0.985 | locus YGR078C, strain PAC10, stronger effect = lower value 0.98 | locus YGR135W, strain pre9, stronger effect = lower value 0.989 | locus YGR229C, strain SMI1, stronger effect = lower value 1 | locus YGR252W, strain gcn5, stronger effect = lower value 1.18 | locus YHR013C, strain ard1, stronger effect = lower value 0.982 | locus YHR027C, strain rpn1, stronger effect = lower value 0.988 | locus YHR030C, strain SLT2, stronger effect = lower value 0.997 and 0.954 | locus YHR079C, strain IRE1 (second series), stronger effect = lower value 0.989 | locus YHR079C, strain IRE1, stronger effect = lower value 0.962 | locus YHR094C, strain hxt1, stronger effect = lower value 0.982 | locus YHR129C, strain ARP1, stronger effect = lower value 0.987 | locus YHR142W, strain chs7, stronger effect = lower value 0.995 | locus YHR200W, strain rpn10, stronger effect = lower value 0.986 | locus YIL066C, strain RNR3, stronger effect = lower value 1 | locus YIL073C, strain SPO22, stronger effect = lower value 0.95 | locus YIL125W, strain kgd1, stronger effect = lower value 0.987 | locus YIR030C, strain dcg1, stronger effect = lower value 0.991 | locus YJL092W, strain hpr5, stronger effect = lower value 0.985 | locus YJL095W, strain BCK1 (second series), stronger effect = lower value 0.998 | locus YJL095W, strain BCK1, stronger effect = lower value 0.952 and 0.984 | locus YJL115W, strain asf1, stronger effect = lower value 0.991 | locus YJL129C, strain trk1, stronger effect = lower value 1 | locus YJL134W, strain LCB3, stronger effect = lower value 0.997 | locus YJL154C, strain vps35, stronger effect = lower value 0.993 | locus YJL164C, strain tpk1, stronger effect = lower value 0.984 | locus YJL166W, strain qcr8, stronger effect = lower value 0.994 | locus YJL168C, strain set2, stronger effect = lower value 0.996 | locus YJL187C, strain SWE1 (second series), stronger effect = lower value 0.988 | locus YJL187C, strain SWE1, stronger effect = lower value 0.989 | locus YJR043C, strain POL32, stronger effect = lower value 0.987 | locus YJR066W, strain TOR1, stronger effect = lower value 0.922
